Most compounds without a hit are left out; they make up all but 1.6% or so of the library.
KCNQ2 inh: rat KCNQ2 potassium channel inhibitors, primary screen, cell-based, CHO-K1, FluxOR thallium flux, B-score | Potassium voltage-gated channel subfamily KQT member 2 (Rattus norvegicus), O88943 | 20 min; hits give low values | B-score at 10 µM | 1.1% of 310,000 active;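 active = fluorescence ratio B-score at most minus 3 library SDs, with starting brightness B-score within 2 library SDs, cut at about -5.5 in these data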
KCNQ2 enhance: potentiators of rat KCNQ2 potassium channel; Potassium voltage-gated channel subfamily KQT member 2 (Rattus norvegicus), O88943; CHO-K1 KCNQ2, FluxOR thallium flux fluorescence; hits give high values; B-score at 10 µM; 0.54% of 310,000 active;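 active = fluorescence ratio B-score at least 3 SD of library B-scores, with initial fluorescence B-score within 3 of them, cut at about 5.3 in these data; same plate scores as AID 2156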;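 also: B-score of peak minus minimum over baseline fluorescence ratio after K+ and Tl+ stimulus; positive B-score means potentiation of KCNQ2 with more thallium influx and brighter signal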
Kir21 conf inh: mouse Kir2.1 channel blockers, retest, confirmation, cell-based, FluxOR thallium flux, duplicate; shares compounds with KCNQ2 enhance; Kir2.1-expressing cells, FluxOR thallium flux fluorescence; hits give low values; Tl flux remaining, % of negative control (hits give low values), % at 10 µM; 41% of 2,300 active;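 active = Primary-screen hit whose thallium flux fell at least 3 control SD below untreated wells in both duplicates, with normal baseline fluorescence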;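 also: 0% = blank wells without stimulus and 100% = stimulated no-compound controls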
Target sequence (P35561 whole entry, looked up): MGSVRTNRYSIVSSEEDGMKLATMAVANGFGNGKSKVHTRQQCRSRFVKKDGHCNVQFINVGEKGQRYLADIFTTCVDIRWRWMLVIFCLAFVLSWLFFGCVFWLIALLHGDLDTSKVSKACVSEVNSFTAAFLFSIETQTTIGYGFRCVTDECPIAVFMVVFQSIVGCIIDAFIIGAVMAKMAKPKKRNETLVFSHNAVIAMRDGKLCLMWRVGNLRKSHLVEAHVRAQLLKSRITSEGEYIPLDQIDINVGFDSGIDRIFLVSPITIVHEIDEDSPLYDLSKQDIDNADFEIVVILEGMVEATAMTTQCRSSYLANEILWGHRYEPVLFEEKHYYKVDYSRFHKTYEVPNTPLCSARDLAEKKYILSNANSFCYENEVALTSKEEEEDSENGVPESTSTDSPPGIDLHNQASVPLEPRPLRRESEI
HEK293 ctr: counter-screen for Kir2.1 inhibitors: effect in parental HEK293 cells | shares compounds with KCNQ2 enhance | FluxOR thallium flux fluorescence; 0% = unstimulated blank wells | FluxOR signal as % of negative control (100 = no effect), % at 10 µM | 19% of 2,300 active | AID 2105;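 active = dye signal at least 3 control SD above or below untreated wells in both duplicates, raw fluorescence within 3, either direction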;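 also: percent is based on the flux ratio of peak minus minimum fluorescence over baseline F0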
CHO-K1 ctr: nonspecific thallium flux increase in parental CHO-K1, confirmation, counter-screen for KCNQ2 potentiator project, cell-based, FluxOR thallium flux, duplicate. 43% of 1,200 active. parental CHO-K1 cells, FluxOR thallium flux fluorescence; zero = vehicle mean+3SD, 100% = vehicle-minus-blank window. activity increase over 3SD of controls, % at 10 µM. shares compounds with KCNQ2 enhance;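 active = signal rise of at least 3 SD above the untreated control mean, in both duplicate wells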;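 also: counter screen of KCNQ2 potentiator hits so any rise reflects channel-independent effects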
KCNQ1 pot spec: human KCNQ1 channel potentiation off-target, confirmation, selectivity assay for KCNQ2 potentiator project, cell-based, CHO, FluxOR thallium flux | activation over 3SD threshold, % at 10 µM | 28% of 1,200 active | AID 2283, 2010 | shares compounds with KCNQ2 enhance | CHO KCNQ1 stable, FluxOR thallium flux fluorescence; beyond 3SD, as % of vehicle-control signal;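 active = fluorescence ratio rise of at least 3 SD of vehicle wells above their mean, in both replicate wells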;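 also: 0% = vehicle mean plus 3 SD and 100% = vehicle minus unstimulated blank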
KCNQ2 pot conf: rat KCNQ2 channel potentiators, confirmation, cell-based, CHO, FluxOR thallium flux, duplicate. 68% of 1,200 active. potentiation, less the hit threshold, % at 10 µM. AID 2287, 2010. shares compounds with KCNQ2 enhance. CHO-KCNQ2 cells, FluxOR thallium flux fluorescence;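 active = fluorescence ratio rising 3 SD or more over the vehicle control mean in both replicates, plus primary screen hit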;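 also: peak minus minimum thallium fluorescence divided by baseline after K/Tl stimulus; 0% = vehicle mean plus 3 SD and 100% = vehicle minus unstimulated blank difference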
Kir21 spec: mouse Kir2.1 channel activation off-target, confirmation, selectivity assay for KCNQ2 potentiator project, cell-based, HEK293, FluxOR thallium flux; activity over 3SD threshold, % at 10 µM; shares compounds with KCNQ2 enhance; 2% of 1,200 active; HEK293 Kir2.1, FluxOR thallium flux fluorescence;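 active = fluorescence ratio rise of at least 3 SD above the vehicle-control mean, seen in both replicates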;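 also: 0% = vehicle mean plus 3 SD and 100% = vehicle minus no-stimulus blank window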
KCNQ2 W236L pot: potentiators of retigabine-insensitive KCNQ2 W236L, mechanism study for KCNQ2 potentiator project, cell-based, rat KCNQ2 W236L, CHO, automated patch clamp. shares compounds with KCNQ2 enhance. automated patch clamp current. current increase over 3SD of negative controls (%), hits give high values, % at 25 µM. 10% of 940 active. AID 2558, 2010;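 active = current increase at least 3 SD of the untreated controls above them in both duplicate recordings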
An asterisk follows results filed as active; i = inactive; . = no result given.

SMILES	KCNQ2 inh	KCNQ2 enhance	CHO-K1 ctr	KCNQ1 pot spec	KCNQ2 pot conf	Kir21 spec	KCNQ2 W236L pot	others
NC(N)=NN=C1CCCCCCCCCCC1	i	.	.	.	.	.	.	Kir21 conf inh=i;HEK293 ctr=i
O=C(CC(C(=O)O)c1ccc(Cl)cc1)c1ccccc1 (centres undefined)	i	.	.	.	.	.	.
CCc1cccc(CC)c1NC(=O)c1cccc(NC(=O)c2ccccc2)c1	i	.	.	.	.	.	.
N#Cc1c(NC(=O)CSc2nc(N)cc(=O)[nH]2)sc2c1CCCC2	i	1.5	.	.	.	.	.
CCCc1nc(SCC(=O)N2CCN(c3ccccc3)CC2)c2c(=O)n(C)c(=O)n(C)c2n1	i	2.9	.	.	.	.	.
CCCCC(=O)Nc1ccccc1Oc1ccccc1	i	9*	-10	-17	19*	-81	i
COc1cc(/C=C(\C#N)C(=O)N2CCOCC2)cc(Br)c1O	i	.	.	.	.	.	.
Cc1noc(C)c1COc1ccc(C(=O)OCC(=O)Nc2cccc(S(=O)(=O)N3CCOCC3)c2)cc1	i	1.4	.	.	.	.	.
COc1cc(C(=S)N2CCCCC2)ccc1OCC(=O)Nc1ccc(F)cc1	i	6*	142*	27*	17*	-46	i	Kir21 conf inh=i;HEK293 ctr=i
CCN(c1ccccc1)S(=O)(=O)c1ccc(C(C(=O)OC)C(=O)OC)c([N+](=O)[O-])c1	i	.	.	.	.	.	.
CN1Cc2cccc3c2C(Cc2ccccc2S3)C1 (centres undefined)	i	.	.	.	.	.	.
CC(=O)N(CCC(Cc1ccccc1)c1ccco1)Cc1ccco1 (centres undefined)	-6*	-6	.	.	.	.	.	Kir21 conf inh=38%*;HEK293 ctr=i
OCC1(Cc2cccc(Cl)c2)CCCN(Cc2ccc(F)c(F)c2)C1 (centres undefined)	i	.	.	.	.	.	.
COc1ccc(OC)c(NC(=O)C2CC2c2ccccc2)c1 (centres undefined)	i	19*	-5	8.9*	59*	-38	i	Kir21 conf inh=i;HEK293 ctr=72%*

High-throughput results as filed in PubChem.
